PubChem BioAssay (NCATS)
Inconclusive results are not listed. Where a call stands in place of a potency, no number is given. The source made the active and inactive calls. Calls come from the whole dose curve; as a rule, active = well fitted inhibition curve with a large enough effect; inconclusive = small, poorly fitted or top-dose-only effect; inactive = flat fitted curve, though single readings scatter.

Tests used:
Assay in all cases: qHTS profiling for inhibitors of Plasmodium falciparum proliferation (AID 504749); note: nearly all actives have a fitted effect of over 60% in size
Settings in all cases: P. falciparum in erythrocytes, SYBR Green DNA, 72 h; series mostly up to 28.7 µM
CP250 = tested on: CP250
Procedure, shortened: (§1)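 Three-day growth assay of blood-stage parasites in erythrocytes (0.3% parasitemia, 2.5% hematocrit) at 37 C, 5% CO2, quantified by SYBR Green DNA staining after overnight detergent lysis.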

CP256 = tested on: CP256
Procedure, shortened: as §1

CP262 = tested on: CP262
Procedure, shortened: as §1

CP266 = tested on: CP266
Procedure, shortened: as §1

CP238 = tested on: CP238
Procedure, shortened: as §1

CP247 = tested on: CP247
Procedure, shortened: as §1

CP252 = tested on: CP252
Procedure, shortened: as §1

CP260 = tested on: CP260
Procedure, shortened: as §1

CP265 = tested on: CP265
Procedure, shortened: as §1

CP237 = tested on: CP237
Procedure, shortened: as §1
Potency is the fitted concentration of half-maximal effect.

Compound | Potency (CP250) | Potency (CP256) | Potency (CP262) | Potency (CP266) | Potency (CP238) | Potency (CP247) | Potency (CP252) | Potency (CP260) | Potency (CP265) | Potency (CP237)
COCCOC(=O)C1=C(C)NC(C)=C(C(=O)OC(C)C)C1c1cccc([N+](=O)[O-])c1 (stereo unspecified) | inactive | inactive | inactive | inactive | – | – | – | – | – | –
NC(=Nc1ccccc1)Nc1ccccc1 | inactive | inactive | inactive | inactive | inactive | inactive | inactive | inactive | inactive | –
CN(C)CCCN1c2ccccc2Sc2ccccc21 | – | – | inactive | inactive | – | – | – | – | 2.82 µM (active) | –
COc1ccc(CCN(C)CCCC(C#N)(c2cc(OC)c(OC)c(OC)c2)C(C)C)cc1OC (stereo unspecified) | inactive | – | – | inactive | – | – | – | – | inactive | –
CCOC(=O)C1=C(C)NC(C)=C(C(=O)OC)C1c1cccc([N+](=O)[O-])c1 (stereo unspecified) | – | – | – | inactive | 10 µM (active) | – | 11.2 µM (active) | – | – | 12.6 µM (active)
COc1cc(C(=O)OCCCN2CCCN(CCCOC(=O)c3cc(OC)c(OC)c(OC)c3)CC2)cc(OC)c1OC | 10 µM (active) | – | – | – | – | 7.94 µM (active) | – | 10 µM (active) | 11.2 µM (active) | 6.31 µM (active)
CCCN1C[C@H](CSC)C[C@@H]2c3cccc4[nH]cc(c34)C[C@H]21 | inactive | 8.91 µM (active) | inactive | inactive | – | – | – | – | – | –
Cc1nc2sccn2c(=O)c1CCN1CCC(=C(c2ccc(F)cc2)c2ccc(F)cc2)CC1 | – | inactive | – | inactive | – | – | – | – | – | –
CCCC(C(=O)OCCN(CC)CC)(c1ccccc1)c1ccccc1 | – | – | – | – | – | 8.91 µM (active) | – | – | 10 µM (active) | 10 µM (active)
CN(C)CCOC(=O)COc1ccc(Cl)cc1 | inactive | inactive | inactive | – | inactive | – | inactive | inactive | inactive | –
Cc1ccc(Cl)c(Nc2ccccc2C(=O)O)c1Cl | inactive | inactive | inactive | inactive | inactive | inactive | inactive | – | inactive | –
CNCCC(Oc1ccccc1OC)c1ccccc1 (stereo unspecified) | inactive | – | inactive | inactive | – | – | – | – | – | inactive
COC(=O)[C@@H](N)Cc1ccc(O)c(O)c1 | – | inactive | – | inactive | inactive | – | inactive | inactive | inactive | –
CC(C)(C)c1ccc(C(=O)CCCN2CCC(OC(c3ccccc3)c3ccccc3)CC2)cc1 | – | – | – | – | 11.2 µM (active) | – | 10 µM (active) | 10 µM (active) | – | 11.2 µM (active)
CN(C)CCCN1c2ccccc2Sc2ccc(C(F)(F)F)cc21 | inactive | inactive | inactive | inactive | inactive | inactive | inactive | – | inactive | –
CN(C(=O)CCCOc1ccc2[nH]c(=O)ccc2c1)C1CCCCC1 | inactive | inactive | inactive | – | inactive | – | inactive | inactive | inactive | inactive
CC(=O)[C@]1(O)Cc2c(O)c3c(c(O)c2[C@@H](O[C@H]2C[C@H](N)[C@H](O)[C@H](C)O2)C1)C(=O)c1ccccc1C3=O | 6.31 µM (active) | 10 µM (active) | 12 µM (active) | 8.49 µM (active) | 7.08 µM (active) | – | 7.94 µM (active) | 2 µM (active) | – | 3.55 µM (active)
C=CCc1ccccc1OCC(O)CNC(C)C (stereo unspecified) | inactive | – | inactive | inactive | 11.2 µM (active) | – | – | – | – | 5.01 µM (active)
NC(N)=N/N=C/c1c(Cl)cccc1Cl | – | – | 13.5 µM (active) | – | – | – | – | – | – | –
CN(C)CC/C=C1\c2ccccc2COc2ccccc21 | inactive | inactive | inactive | inactive | – | – | – | – | 11.2 µM (active) | –
